Screening results from PubChem BioAssay.
Sampled rows, rich in hits. Any-hit rate of the full collection: about 2.2%.
NALP3 yeast inh: NALP3 inflammasome inhibitors in reconstituted yeast, primary screen, luminescence, uHTS | inhibition, % at 10 µM | Yeast reconstituted NLRP3/ASC/caspase-1, beta-gal luminescence, 24 h | AID 2825, 2010 | hit rate 0.39% among 330,000;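 active = inhibition of 50% or more; inactive = inhibition below 50%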
ZTA DNA inh: ZTA (EBV) inhibition in EBNA-1 counter-screen | AID 2234 | inhibition, % at 11 µM | ZTA-DNA binding, fluorescence polarization | hit rate 0.15% among 320,000 | P03206; in the data active = inhibition above about 33%
Target sequence (P03206 whole entry, looked up): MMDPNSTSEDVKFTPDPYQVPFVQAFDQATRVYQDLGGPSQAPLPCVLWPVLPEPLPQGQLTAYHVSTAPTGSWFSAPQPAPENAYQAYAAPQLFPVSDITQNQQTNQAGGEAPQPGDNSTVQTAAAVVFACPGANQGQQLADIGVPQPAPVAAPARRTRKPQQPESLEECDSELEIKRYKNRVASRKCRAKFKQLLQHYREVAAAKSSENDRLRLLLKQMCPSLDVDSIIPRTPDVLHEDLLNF
PolyA inh: polyadenylation inhibitors in yeast reporter cells, primary screen, luminescence, S. cerevisiae; S. cerevisiae SKY197-pL101 polyadenylation reporter, beta-gal luminescence; efflux-impaired pdr1/pdr3 knockout yeast; score 100 = 6 SD above DMSO; activity score, % at 12 µM; hit rate 0.02% among 300,000; AID 1875, 2009;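 active = lowest replicate activity score at least 50, where 100 means six control SD above control mean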;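 also: yeast exposed to compound for 9 h at 30 °C; higher score means more reporter readthrough which indicates perturbed polyadenylation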
EBNA-1 inhibitor: EBNA-1 DNA-binding inhibitors, primary screen, biochemical, fluorescence polarization. inhibition, % at 14.8 µM. hit rate 0.34% among 300,000. AID 1950, 2009; in the data active = inhibition above about 28%
dFosB act-1: activators of delta FosB homodimer, primary screen, biochemical, fluorescence polarization, TAMRA-CDK5 oligo, single point; hit rate 0.99% among 340,000; purified delta FosB; percent of positive-control signal above neutral wells; Protein FosB (Mus musculus), P13346; activation, % at 25 µM; AID 493131, 2011;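 active = mean activation above about 17%, with every replicate also reaching it, limit read from the data, passing the limit was not always enough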
NALP1 inh: NALP1 inflammasome inhibitors in reconstituted yeast, colorimetric, S. cerevisiae, triplicate retest. S. cerevisiae NALP1/ASC/caspase-1 growth, X-gal OD620, 72 h. inhibition, % at 10 µM. hit rate 0.61% among 280,000; in the data active = inhibition mostly above about 24%, no sharp cut-off; inactive = mostly below about 32%
dFosB act-2: activators of mouse delta FosB DNA binding, confirmation, biochemical, fluorescence polarization, TAMRA-CDK5 oligo, cherry-picked samples; shares compounds with dFosB act-1; purified delta FosB; normalised: neutral wells 0, positive control 100; activation, % at 24.9 µM; 2,400 tested, under 10 active;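 active = highest replicate activation at or above 34% and every replicate reaching that threshold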;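 also: higher polarization means more probe DNA bound by delta FosB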
Of the large screens only hits and unclear results are named; the others gave an inactive call (follow-up assays come after a bar, where shown).

COCC(C)NC(=O)c1nn(Cc2ccccc2)c(=O)c2ccccc12 (configuration not stated)	none
CCSc1nnc(NC(=O)c2cnccn2)s1	none (no result: dFosB act-1)
CC(C)(CO)C(O)C(=O)NCCCO (configuration not stated)	none (no result: NALP1 inh)
CN1C[C@@H]2[C@@H]3C(=O)N(C)C(=O)[C@@H]3[C@](C)(C1=O)N2C(=O)c1ccc(C(F)(F)F)cc1	none (no result: NALP3 yeast inh, ZTA DNA inh, PolyA inh, EBNA-1 inhibitor, NALP1 inh)
CCOc1cc(/C=N\Nc2ccc([N+](=O)[O-])cc2)ccc1OCC(=O)Nc1ccc(C)c(C)c1	none
COc1ccc(Cl)c2sc(N(CCN(C)C)C(=O)CCS(=O)(=O)c3ccc(C)cc3)nc12	dFosB act-1 81.7 (no result: NALP1 inh) | dFosB act-2 inactive
CCCC(=O)Nc1nc2ccc(C(=O)OCC)cc2s1	none
CC(C)(C)C1CCc2c(sc(NC(=O)c3ccncc3)c2C(N)=O)C1 (configuration not stated)	dFosB act-1 34 | dFosB act-2 inactive
CCOC(=O)c1cnc2c(cnn2C)c1NCc1ccc(OC)cc1	dFosB act-1 29.4 | dFosB act-2 inactive
O=C1N/C(=N/N=C/c2ccco2)SC1Cc1ccccc1 (configuration not stated)	dFosB act-1 21 | dFosB act-2 inactive
Cc1ccc(S(=O)(=O)N2CCN(Cc3ccco3)CC2)c(C)c1	none
O=C(N/N=C/c1ccc(-c2cccc(C(F)(F)F)c2)o1)c1ccccc1O	dFosB act-1 32 | dFosB act-2 inactive
O=C1CN(C(=O)COC(=O)c2oc3ccccc3c2COc2ccccc2)c2ccccc2N1	none
O=C(N/N=C/c1ccncc1)c1cccc(NC(=O)c2ccc(Cl)cc2)c1	dFosB act-1 41.1 | dFosB act-2 inactive
O=C(Nc1cccc2ncccc12)c1ccco1	none
Cc1ccc(C(=O)Nc2ncn[nH]2)cc1	none
CCCN(CC(=O)Nc1ccc(F)c(F)c1F)C(=O)CCc1nc2ccccc2c(=O)[nH]1	dFosB act-1 40 (no result: NALP1 inh) | dFosB act-2 inactive
O=C(CC(NC(=O)c1ccccc1Cl)c1ccccc1)NCCc1ccc(Cl)cc1 (configuration not stated)	dFosB act-1 25 | dFosB act-2 inactive
O=C(O)c1ccc(COc2ccccc2/C=C2/NC(=O)N(c3cccc(Cl)c3)C2=O)cc1	dFosB act-1 28.4 | dFosB act-2 inactive
Cc1ccc(Nc2nnc(SCC(=O)NC3CCCc4ccccc43)s2)cc1 (configuration not stated)	none
NS(=O)(=O)c1ccc(N2CCN(C(=O)c3ccco3)CC2)nc1	none (no result: ZTA DNA inh, PolyA inh, EBNA-1 inhibitor, NALP1 inh)
Nc1nonc1-n1nnc(C(=O)N/N=C/c2cccc(F)c2)c1-c1ccc2c(c1)OCO2	dFosB act-1 37 | dFosB act-2 inactive
Nc1nc(SCC(=O)Nc2ccc(F)cc2)[nH]c(=O)c1NC(=O)c1ccc(F)c(F)c1	dFosB act-1 26.6 | dFosB act-2 inactive
CN(CC(=O)Nc1ccc(Cl)c(C(F)(F)F)c1)C(=O)CCc1nc2ccccc2c(=O)[nH]1	dFosB act-1 52 (no result: PolyA inh, EBNA-1 inhibitor, NALP1 inh) | dFosB act-2 inactive
O=C1c2ccccc2C(=O)N1CCC#Cc1ccc2cc(CCO)oc(=O)c2c1	none (no result: PolyA inh, EBNA-1 inhibitor, NALP1 inh)
COc1ccc(C2CC(c3ccccc3)=NN2C(=O)COC(=O)c2cc(S(=O)(=O)N3CCOCC3)ccc2Cl)cc1 (configuration not stated)	dFosB act-1 30 | dFosB act-2 inactive
O=C(Nc1ccc(F)cc1)c1ccc(CSc2ccccc2)o1	none
CCOC(=O)c1ccc(N/C=C/C(=O)C(C)(C)C)cc1	none
COc1cc(/C=N/NC(=O)c2ccccc2O)ccc1OCC(=O)Nc1ccccc1	dFosB act-1 27.5 | dFosB act-2 inactive
Cc1nn(-c2ccc(F)cc2)c(Cl)c1/C=N/NC(=O)c1cccs1	dFosB act-1 39 | dFosB act-2 inactive
CCN(CC)CCN(C(=O)CCS(=O)(=O)c1ccccc1)c1nc2c(C)cc(C)cc2s1	dFosB act-1 56.4 | dFosB act-2 inactive
CC(=O)N1N=C(c2ccc(C(C)(C)C)cc2)OC1(C)C	none
Cc1c(Cl)cccc1NC(=O)Cn1nnc(C(=O)NCc2cccs2)c1N	dFosB act-1 39 | dFosB act-2 inactive
COCCN(C(=O)COC(=O)/C=C/c1ccc(SC)cc1)c1c(N)n(Cc2ccccc2)c(=O)[nH]c1=O	dFosB act-1 20.9 (no result: NALP3 yeast inh, ZTA DNA inh, PolyA inh, EBNA-1 inhibitor, NALP1 inh) | dFosB act-2 inactive
O=C(N/N=C/c1ccc2c(c1)OCO2)c1cccc(NC(=O)c2ccccc2Cl)c1	dFosB act-1 21.3 | dFosB act-2 inactive
